Measured values: ChEMBL document CHEMBL3988442, “University of Dundee, Small-Polar-MMV Screening Library” (2021)
“And” between values parts separate entries of the source, which are not always exact repeats. Identical values can stand only once. Out of some 34,000 compounds screened, about 290 (0.85%) showed an effect of 50% or more. The full list was thinned out, with strong results kept by preference.

Test system: Plasmodium falciparum
Assay: Plasmodium falciparum sporozoite viability assay
Assay type: functional, organism-based
Design: scale not given: in the data most compounds retested in dose-response had high values

| Compound | Percent Effect [%] | Percent Effect (10 mM as filed; unlikely as a test dose) |
| --- | --- | --- |
| Cc1cn2c(n1)C(CNCc1cccc3c1OCO3)CCC2 (configuration not stated) | 10.56 | – |
| c1ccc2sc(N3CCOC(Cn4cccn4)C3)nc2c1 (configuration not stated) | 9.76 | – |
| COc1ccc(COCC(=O)N2CCN(CC(C)(C)O)CC2)cc1 | – | 7.514% and -16.19% and -8.725% |
| COCC(=O)N1CCOC(c2cccc(-c3cncnc3)n2)C1 (configuration not stated) | 0.9327 | – |
| CC(C)COCc1cncc2c1CCN(C(=O)c1cscn1)C2.O=C(O)C(F)(F)F | 5.063 | – |
| CSc1nccc(N2CCC(NCc3ccc4c(c3)OCO4)CC2)n1 | 4.585 | – |
| CCOCC1c2c(cnn2C)CCN1C(=O)c1cc(C)on1.O=C(O)C(F)(F)F (configuration not stated) | 15.94 | – |
| O=C(Nc1cc(C2CCOCC2)[nH]n1)c1cscn1 | 17.19 | – |
| O=C(O)c1ccc(=O)n(CC(c2ccc(Cl)cc2)N2CCOCC2)c1 (configuration not stated) | 5.86 | – |
| Cc1cc(C)n(CC2CCCN2C(=O)CCc2ccncc2)n1 (configuration not stated) | 1.423 | – |
| O=C(Cc1ccc2c(c1)CCO2)N1CCCC(n2cccn2)C1 (configuration not stated) | – | -20.29% and -14.82% and -23.46% |
| COC(=O)CSCc1noc(-c2ccc(C)cc2)n1 | – | 97.51% and 95.63% |
| Cc1noc(C2CCN(C(=O)Nc3ccc(N(C)C)nc3)CC2)n1 | – | 63.01% and 33.92% and 30.08% |
| OC1CCN([C@@H]2CCN(c3nc(-c4ccccc4)no3)C[C@H]2O)CC1 | – | 63.55% and 40.94% |
| Cc1cncc(NC(=O)c2ccc(CN3CC[C@H](O)C3)cc2)c1 | – | 88.45% and 79.14% |
| c1ccn2c(C3CCCN3Cc3nc(C4CC4)no3)nnc2c1 (configuration not stated) | -1.432 | – |
| CN(Cc1cccs1)C(=O)Cn1cc(NC(=O)C(C)(C)C)cn1 | -1.695 | – |
| CN(C)C(=O)CCNC(=O)Nc1sc2ccccc2c1Cl | – | 44.04% and 58.57% and 53.39% |
| CCc1ccc(CN2CCCCC2c2n[nH]cc2-c2cc(C)no2)cc1.Cl (configuration not stated) | – | 63.83% and 48.62% and 58.14% |
| CC(C)[C@H](NS(C)(=O)=O)C(=O)NCc1cc(-c2ccccc2)n[nH]1 | -6.181 | – |
| Fc1cnc(N2C[C@@H]3C[C@@H](c4nc(C5CC5)cs4)O[C@@H]3C2)nc1.O=C(O)C(F)(F)F | -20.62 | – |

| Compound | Percent Effect [%] | Percent Effect (10 mM as filed; unlikely as a test dose) |
| --- | --- | --- |
| CNC(=O)c1cc(C2CCCNC2)n[nH]1.Cl (configuration not stated) | 11.11 | – |
| CNC(=O)C1CCN(Cc2nc(-c3ccc(SC)cc3)oc2C)C1 (configuration not stated) | – | -17.68% and 5.16% and 2.023% |
| O=C(c1ccncc1)N1CCc2[nH]nc(Nc3ccccc3)c2C1 | -2.217 | – |
| Cn1cnc2c1CCN(c1ccnc(-c3ccccc3)n1)C2 | – | 23.08% and 36.96% and 19.93% |
| COCCC(=O)N1CC[C@@H](N(C)C)[C@@H]1Cc1ccccc1 | -9.112 | – |
| CC(C)(C)n1ncc2c1CCCC2NCc1ccc2c(c1)OCCO2 (configuration not stated) | – | 101% and 99.54% |
| O=C(Cn1cc(Cl)cn1)Nc1ccc2c(c1)OCO2 | – | -26.57% and -36.31% |
| O=C(CN1CCCS1(=O)=O)Nc1ccc(OC2CCCC2)cc1 | -4.929 | – |
| Fc1cccc(-c2nc(CN3CCCC3Cn3cccn3)co2)c1 (configuration not stated) | 3.787 | – |
| c1cc(-c2cn[nH]c2)ncc1CN1CCCCC1 | – | -7.187% and -9.51% |
| c1cncc(-c2noc(CN3CCc4cncnc4C3)n2)c1 | 1.959 | – |
| CCCNC(=O)c1ncn2c1CN(CC(C)C)S(=O)(=O)c1ccccc1-2 | 20.71 | – |
| CN(C)c1ccc(C(=O)N2CCN(CC(O)C(C)(C)C)CC2)nn1 (configuration not stated) | -6.949 | – |
| COc1cccc(-c2noc(C3CCN(Cc4cn(C)nc4C)C3)n2)c1 (configuration not stated) | – | 82.7% and 74.22% and 69.73% |
| Cc1csc(CNC(=O)N2CCN(Cc3cc(C)on3)CC2)n1 | 3.68 | – |
| O=C(NCc1nn(-c2ccccc2)c2c1CCC2)NCC1COCCO1 (configuration not stated) | 13.65 | – |
| CC(C)C(NC(=O)Nc1ccccn1)c1cccs1 (configuration not stated) | 14.64 | – |
| CCOC(=O)C1CCCN(c2ccc(-c3nc(C)no3)cn2)C1 (configuration not stated) | -0.4292 | – |
| CC(C)OCCCN(Cc1ccncc1)Cc1cc(F)cc(F)c1.Cl | 11.64 | – |
| OCCN1CCN(Cc2coc(-c3cccc(Cl)c3)n2)CC1 | -3.989 | – |
| CCC(NC(=O)CCNC(=O)c1ccccc1F)c1cc(C)ccn1 (configuration not stated) | – | -6.667% and 1.59% |

| Compound | Percent Effect [%] | Percent Effect (10 mM as filed; unlikely as a test dose) |
| --- | --- | --- |
| CC(C)(C)n1ncc2c(=O)n(CC(=O)NCCc3ccccc3)cnc21 | – | -2.076% and -3.898% |
| CCC1CN(C(=O)c2ncccc2O)CCC(=O)N1Cc1ccccc1 (configuration not stated) | – | -58.66% and -61.44% |
| Cc1ccsc1CNC(=O)c1ccc(N2CCNC2=O)cc1 | -9.9 | – |
| CN(C)CC1CN(Cc2nc(-c3ccccn3)no2)CCO1 (configuration not stated) | 24.23 | – |
| Cc1cccc(NC2CCN(C(=O)Nc3ccncc3)CC2)n1 | – | -1.906% and 4.517% and 18.88% |
| NC(=O)Cn1c(CO)cnc1SCC(=O)NCc1ccccc1Cl | – | -15.15% and -22% |
| NC(=O)c1ccc(CN2CCCC(O)C2)cc1 (configuration not stated) | -1.578 | – |
| CC(Cc1ccsc1)NC(=O)c1cc(N2CCNC2=O)ccc1F (configuration not stated) | – | 74.24% and 61.84% |
| CC(=O)N1CCC(C(=O)c2cnn(-c3ccccc3)c2N)C1 (configuration not stated) | -4.265 | – |
| CN(C)C(=O)CN1CCC2(CC1)CC(=O)c1c(ccc3ccccc13)O2 | 16.77 | – |
| CCn1cc(NC(=O)NCCc2ccc3c(c2)OCCO3)cn1 | -0.8103 | – |
| CCOC(=O)c1ccc(NC(=O)Cn2cc(I)cn2)cc1 | – | -22.37% and -20.15% and -13.35% |
| CC(C)c1nc2c(n1C)CCN(Cc1nc(-c3ccoc3)no1)C2 | – | 83.83% and 76.55% and 70.15% |
| Cc1nc(C)n(C2CCCN(C(=O)CCOC(C)C)C2)n1 (configuration not stated) | 5.53 | – |
| Cc1nn(CC(C)C)c(N(C)C)c1CNCc1ccccc1CO | 9.702 | – |
| CCn1cnnc1C1CCN(C(=O)COCCc2ccccc2)CC1 | – | -3.699% and -24.35% and -22.69% |
| Clc1cc(CN2CCCCC2Cn2cncn2)c2ncccc2c1 (configuration not stated) | -10.63 | – |
| CN(C)c1ccc(CC2COCCN(Cc3nccn3C)C2)nn1 (configuration not stated) | -1.339 | – |
| CCC1CN(C(=O)c2cccnc2O)CCC(=O)N1Cc1ccccc1 (configuration not stated) | – | -11.65% and -22.98% |
| Cc1nc(C)c(C(=O)OCCNc2ncccc2C#N)s1 | 25.07 | – |
